The target in assay [1] is Rap guanine nucleotide exchange factor 4 (Homo sapiens) (UniProt Q8WZA2). The experiment in a line: Confirmatory qHTS for agonist of cAMP-regulated guanine nucleotide exchange factor 4 (EPAC2) (AID 1645884;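 further: nucleotide exchange releases bodipy-GDP from Rap1 and this lowers its fluorescence; nearly all actives have a fitted effect of over 65% in size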; further: potency means the concentration at half of the fitted maximal effect; on activation: on the % scale 0 is the no-effect control and ±100 the full control effect). (In general: In qHTS, concentration-response curves come from the screen itself.)
Chain of Rap guanine nucleotide exchange factor 4 (Homo sapiens) (Q8WZA2 whole entry, looked up): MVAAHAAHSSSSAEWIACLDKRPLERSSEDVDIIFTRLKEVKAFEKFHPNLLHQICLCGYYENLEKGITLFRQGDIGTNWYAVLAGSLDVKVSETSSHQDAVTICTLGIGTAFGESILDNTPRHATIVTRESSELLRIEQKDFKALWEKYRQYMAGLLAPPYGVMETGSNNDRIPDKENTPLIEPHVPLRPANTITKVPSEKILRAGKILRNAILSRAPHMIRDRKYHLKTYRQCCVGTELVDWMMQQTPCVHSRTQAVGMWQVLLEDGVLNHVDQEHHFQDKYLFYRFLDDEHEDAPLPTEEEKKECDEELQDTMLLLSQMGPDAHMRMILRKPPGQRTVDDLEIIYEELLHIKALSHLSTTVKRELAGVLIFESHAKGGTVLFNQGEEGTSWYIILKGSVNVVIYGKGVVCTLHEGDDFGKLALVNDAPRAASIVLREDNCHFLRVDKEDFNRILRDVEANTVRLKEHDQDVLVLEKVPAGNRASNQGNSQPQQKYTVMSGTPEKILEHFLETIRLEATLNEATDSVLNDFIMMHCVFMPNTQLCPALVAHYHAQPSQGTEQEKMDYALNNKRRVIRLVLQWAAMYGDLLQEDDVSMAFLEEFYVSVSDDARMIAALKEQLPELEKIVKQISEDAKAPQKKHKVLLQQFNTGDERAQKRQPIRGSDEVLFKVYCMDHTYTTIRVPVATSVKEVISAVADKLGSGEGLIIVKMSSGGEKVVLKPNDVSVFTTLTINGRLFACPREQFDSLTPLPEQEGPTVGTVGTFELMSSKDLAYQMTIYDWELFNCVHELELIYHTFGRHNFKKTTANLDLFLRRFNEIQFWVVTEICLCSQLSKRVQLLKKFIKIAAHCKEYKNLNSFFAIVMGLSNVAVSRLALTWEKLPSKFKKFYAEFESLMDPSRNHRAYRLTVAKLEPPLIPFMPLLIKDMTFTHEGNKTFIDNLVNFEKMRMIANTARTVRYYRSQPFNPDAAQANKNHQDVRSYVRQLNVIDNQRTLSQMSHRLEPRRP
Assay [2] concerns the target Rap guanine nucleotide exchange factor 3 (Homo sapiens) (UniProt O95398). Nature of the assay: Counterscreen qHTS for antagonist of cAMP-regulated guanine nucleotide exchange factor 3 (EPAC1) (AID 1645888).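 Further: fluorescence loss as bound BODIPY-GDP is released from Rap1B; % of control where 0% means no effect.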 The essentials: (§1)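 Rap1B–BODIPY-GDP (250 nM) with 50 uM GDP; compounds pin-transferred to 9.74 nM–152 uM final (activator) or from 7.32 nM upwards (inhibitor). Fluorescence Ex/Em 480/540 nm read at 5 and 30 min, then after adding cAMP or buffer, at room temperature.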
(A counterscreen serves to expose hits that act by an unwanted route or on another target.)

Assay [3] deals with Rap guanine nucleotide exchange factor 4 (Homo sapiens) (UniProt Q8WZA2). The experiment in a line: Confirmatory qHTS for antagonist of cAMP-regulated guanine nucleotide exchange factor 4 (EPAC2) (AID 1645885). Further: nearly all actives have a fitted effect of over 25% in size. Further: potency means the concentration at half of the fitted maximal effect. On activity change, negative = inhibition: on the % scale 0 is the no-effect control and ±100 the full control effect.
Assay [4] addresses Rap guanine nucleotide exchange factor 3 (Homo sapiens) (UniProt O95398). The experiment in a line: Counterscreen qHTS for agonist of cAMP-regulated guanine nucleotide exchange factor 3 (EPAC1) (AID 1645889). Further: nearly all actives have a fitted effect of over 40% in size. Further: potency means the concentration at half of the fitted maximal effect. On activation: % of control where 0% means no effect. Put shortly: as §1
Assay [5] has as its target Tumor susceptibility gene 101 protein (Homo sapiens) (UniProt Q99816). Nature of the assay: qHTS Assay for Iinhibitors of HIV-1 Budding by Blocking the Interaction of PTAP/TSG101: Hit Validation (AID 651600). Further: nearly all actives have a fitted effect of over 70% in size. Further: potency means the concentration at half of the fitted maximal effect. On activity change, negative = inhibition: on the % scale 0 is the no-effect control and ±100 the full control effect. The essentials: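 Compounds are added to the Tsg101 binding domain (10 uM final) in pH 7.5 HEPES buffer. FITC-PTAP peptide follows at 50 nM final. After 20 min at r.t., polarized FITC emission is measured.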

Assay [6] has as its target Cytochrome P450 1A2 (Homo sapiens) (UniProt P05177). Nature of the assay: p450-cyp1a2 (AID 410; calls by dose curve; further: potency means the concentration at half of the fitted maximal effect). Put shortly:
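Human CYP1A2 (20nM) demethylated Luciferin-ME at its Km (100uM) in 100mM KPO4. After 10 min compound preincubation, NADPH regeneration ran the reaction 60 min at room temperature. Luciferin was read by luminescence, normalized to 57 uM furafylline.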

For assay [7], the target named is Glucocorticoid receptor (Homo sapiens) (UniProt P04150). The experiment in a line: GR-GFP Redistribution (AID 450;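 active means compounds whose dose series gives a full or clear partial fitted curve of increased nuclear translocation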; further: potency means the concentration at half of the fitted maximal effect). As to conditions: U2OS GR-GFP nuclear translocation, laser cytometry, 2 h.
Chain of Glucocorticoid receptor (Homo sapiens) (P04150 whole entry, looked up): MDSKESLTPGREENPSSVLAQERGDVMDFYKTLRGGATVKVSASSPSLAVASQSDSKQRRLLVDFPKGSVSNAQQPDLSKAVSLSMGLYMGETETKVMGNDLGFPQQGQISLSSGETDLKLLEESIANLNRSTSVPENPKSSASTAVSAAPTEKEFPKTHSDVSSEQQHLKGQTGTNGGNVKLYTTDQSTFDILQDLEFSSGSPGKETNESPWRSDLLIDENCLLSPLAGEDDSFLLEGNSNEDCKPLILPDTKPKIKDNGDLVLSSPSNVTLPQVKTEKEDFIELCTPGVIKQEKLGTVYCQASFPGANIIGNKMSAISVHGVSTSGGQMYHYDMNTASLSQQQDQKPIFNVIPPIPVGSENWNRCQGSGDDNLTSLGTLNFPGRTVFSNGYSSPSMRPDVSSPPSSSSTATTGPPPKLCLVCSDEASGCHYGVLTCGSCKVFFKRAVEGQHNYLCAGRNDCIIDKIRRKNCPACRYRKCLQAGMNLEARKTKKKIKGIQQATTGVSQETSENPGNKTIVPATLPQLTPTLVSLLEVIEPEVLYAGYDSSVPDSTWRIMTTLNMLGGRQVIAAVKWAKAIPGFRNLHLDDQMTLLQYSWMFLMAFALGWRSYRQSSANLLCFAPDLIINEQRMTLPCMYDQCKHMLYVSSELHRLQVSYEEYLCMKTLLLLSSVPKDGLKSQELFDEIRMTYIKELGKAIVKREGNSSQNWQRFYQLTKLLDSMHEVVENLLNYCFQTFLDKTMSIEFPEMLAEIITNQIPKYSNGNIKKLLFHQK
The target is the same in assay [8]. Nature of the assay: GR-EFC Redistribution (AID 451; calls by dose curve; further: potency means the concentration at half of the fitted maximal effect). As to conditions: CHO-K1 GR-EFC translocation, beta-gal luminescence, 2 h. The essentials:
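CHO-K1 cells expressing nuclear EA and GR-ED fragments of b-gal; compounds titrated up to 46 uM final, 2 h at 37 C. GR nuclear translocation read as complemented b-gal luminescence after 1 h RT detection.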

The target in assay [9] is Mitogen-activated protein kinase 10 (Mus musculus) (UniProt Q61831). The experiment in a line: JNK3 AlphaScreen Assay (AID 530; active means well fitted curve in either direction with a large enough effect, not every such curve was filed as active;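 further: kinase came from lysate of stimulated human HepG2 cells; signal reports phosphorylation of biotinylated GST-cJun 1-79 at Ser73 with 10 µM ATP; series mostly up to about 57 µM; on the % scale 0 is the no-effect control and ±100 the full control effect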). Put shortly: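 qHTS format: compounds tested as titrations against IL-1beta/TNF-alpha-activated HepG2 lysate JNK3 with biotin-GST-cJun substrate and 10 uM ATP at room temperature. Loss of anti-phospho-cJun AlphaScreen signal indicates inhibition.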
(In Alpha technology, singlet oxygen from a donor bead excites a nearby acceptor bead.)

For assay [10], the target named is 3',5'-cyclic-AMP phosphodiesterase 4B (Homo sapiens) (UniProt Q07343). Nature of the assay: qHTS Assay for Inhibitors of PDE-IV (AID 607; active means well fitted activation curve with a large enough effect in the main read-out, with a control signal flat, not every such curve was filed as active; further: % of control where 0% means no effect). The essentials: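 HEK293 ACTOne cells with CNG channel (1000/well), endogenous PDE4; membrane potential dye, compounds up to 22.9 uM final. Fluorescence Ex 535/Em 590; RO 20-1724 (100 uM final) as reference.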
Chain of 3',5'-cyclic-AMP phosphodiesterase 4B (Homo sapiens) (Q07343 whole entry, looked up): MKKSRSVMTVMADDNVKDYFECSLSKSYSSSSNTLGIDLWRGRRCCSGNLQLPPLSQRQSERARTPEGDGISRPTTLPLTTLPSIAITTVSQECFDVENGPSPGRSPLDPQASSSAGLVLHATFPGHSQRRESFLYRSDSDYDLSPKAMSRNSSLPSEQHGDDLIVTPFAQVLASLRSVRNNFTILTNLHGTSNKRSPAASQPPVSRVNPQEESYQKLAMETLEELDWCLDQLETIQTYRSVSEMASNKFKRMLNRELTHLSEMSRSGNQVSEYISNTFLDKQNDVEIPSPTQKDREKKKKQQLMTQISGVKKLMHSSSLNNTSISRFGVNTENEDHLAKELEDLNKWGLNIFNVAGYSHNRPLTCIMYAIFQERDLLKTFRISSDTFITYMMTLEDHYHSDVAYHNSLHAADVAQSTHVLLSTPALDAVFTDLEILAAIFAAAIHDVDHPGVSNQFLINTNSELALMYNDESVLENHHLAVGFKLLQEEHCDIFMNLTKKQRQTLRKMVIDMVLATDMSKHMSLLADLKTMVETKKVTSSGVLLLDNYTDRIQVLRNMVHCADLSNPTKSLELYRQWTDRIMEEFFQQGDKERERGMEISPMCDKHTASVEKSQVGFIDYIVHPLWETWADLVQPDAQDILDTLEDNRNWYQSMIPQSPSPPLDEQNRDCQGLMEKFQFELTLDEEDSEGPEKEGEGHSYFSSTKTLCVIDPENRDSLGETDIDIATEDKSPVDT
For assay [11], the target named is Cytochrome P450 2C9 (Homo sapiens) (UniProt P11712). The experiment in a line: qHTS Assay for Inhibitors and Substrates of Cytochrome P450 2C9 (AID 883). Further: on the % scale 0 is the no-effect control and ±100 the full control effect; nearly all actives have a fitted effect of over 60% in size. Put shortly:
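Signal: luciferase luminescence reporting luciferin produced by CYP2C9. Conditions: 10nM enzyme, Luciferin-H 100uM at KM, 25mM KPO4, 37C, 60 min NADPH-driven reaction. Reference: 57uM sulphaphenazole as 100% inhibition.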

The target of assay [12] is Cytochrome P450 3A4 (Homo sapiens) (UniProt P08684). The experiment in a line: qHTS Assay for Activators of Cytochrome P450 3A4 (AID 885). Further: nearly all actives have a fitted effect of over 65% in size. The essentials: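 Human CYP3A4 (20 nM) with Luciferin-PPXE at 25 uM (its KM) in 200 mM KPO4; 10 min compound preincubation, then NADPH regeneration and 60 min reaction at RT. Luciferin read by luminescence; normalized to 57 uM ketoconazole full inhibition.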
Chain of Cytochrome P450 3A4 (Homo sapiens) (P08684 whole entry, looked up): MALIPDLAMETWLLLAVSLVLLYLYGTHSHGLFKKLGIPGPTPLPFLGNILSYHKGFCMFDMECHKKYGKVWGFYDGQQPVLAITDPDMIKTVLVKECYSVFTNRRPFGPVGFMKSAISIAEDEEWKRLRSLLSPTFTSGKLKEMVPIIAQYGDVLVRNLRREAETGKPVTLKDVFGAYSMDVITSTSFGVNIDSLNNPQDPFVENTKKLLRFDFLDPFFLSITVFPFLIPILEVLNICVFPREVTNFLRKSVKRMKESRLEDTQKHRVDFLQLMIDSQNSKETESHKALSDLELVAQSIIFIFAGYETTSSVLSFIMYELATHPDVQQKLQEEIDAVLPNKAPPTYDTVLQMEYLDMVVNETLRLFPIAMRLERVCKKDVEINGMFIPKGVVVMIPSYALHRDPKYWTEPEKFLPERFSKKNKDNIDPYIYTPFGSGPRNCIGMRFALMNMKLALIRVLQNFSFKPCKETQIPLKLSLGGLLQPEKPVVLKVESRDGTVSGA

In assay [13] the target is Cytochrome P450 2D6 (Homo sapiens) (UniProt P10635). The experiment in a line: qHTS Assay for Inhibitors and Substrates of Cytochrome P450 2D6 (AID 891).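 Further: luciferin methyl ether substrate demethylated by CYP2D6 with NADPH regeneration; on the % scale 0 is the no-effect control and ±100 the full control effect; nearly all actives have a fitted effect of over 60% in size.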 Put shortly: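 Human CYP2D6 (5 nM) with 30 uM Luciferin-ME EGE (at Km) in 100 mM KPO4, compound preincubated 10 min, then NADPH regeneration system for 60 min at room temperature. Luciferin read by luminescence; normalized to 1.43 uM quinidine.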

The target in assay [14] is Cytochrome P450 2C19 (Homo sapiens) (UniProt P33261). The experiment in a line: qHTS Assay for Inhibitors and Substrates of Cytochrome P450 2C19 (AID 899). Further: on the % scale 0 is the no-effect control and ±100 the full control effect; nearly all actives have a fitted effect of over 60% in size. Put shortly:
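Signal comes from luciferase acting on luciferin released by CYP2C19-mediated hydroxylation of Luciferin-H EGE, 10uM (KM). Assay mix: 5nM enzyme, 50mM KPO4; 60 min at 37C with NADPH regeneration. Data normalized against 57uM ketoconazole.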

Assay [15] addresses DNA dC->dU-editing enzyme APOBEC-3G (Homo sapiens) (UniProt Q9HC16). Nature of the assay: qHTS for inhibitors of Vif-A3G interactions: Validation (AID 588379). Further: 0% is about no effect. Put shortly: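 HeLa cells stably expressing Vif and A3G-eYFP, 700 cells/well, incubated overnight at 37 deg C, then exposed to compound overnight at 37 deg C. Inhibition of Vif-mediated degradation read as increased yellow fluorescence (Ex 488/Em 500-530) by laser-scanning cytometry.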

Values without a mark were called inactive. Inconclusive results are not listed. Calls of active or inactive are those of the source. Unless noted, the call rests on the fitted dose curve; in most records, active means well fitted curve in the direction sought with a large enough effect; inconclusive means small, poorly fitted or top-dose-only effect, or another doubt; inactive means no such curve, though single readings can be large; an effect the other way counts as inactive or inconclusive.

Chain of Tumor susceptibility gene 101 protein (Homo sapiens) (Q99816 whole entry, looked up, the tested form may be a part): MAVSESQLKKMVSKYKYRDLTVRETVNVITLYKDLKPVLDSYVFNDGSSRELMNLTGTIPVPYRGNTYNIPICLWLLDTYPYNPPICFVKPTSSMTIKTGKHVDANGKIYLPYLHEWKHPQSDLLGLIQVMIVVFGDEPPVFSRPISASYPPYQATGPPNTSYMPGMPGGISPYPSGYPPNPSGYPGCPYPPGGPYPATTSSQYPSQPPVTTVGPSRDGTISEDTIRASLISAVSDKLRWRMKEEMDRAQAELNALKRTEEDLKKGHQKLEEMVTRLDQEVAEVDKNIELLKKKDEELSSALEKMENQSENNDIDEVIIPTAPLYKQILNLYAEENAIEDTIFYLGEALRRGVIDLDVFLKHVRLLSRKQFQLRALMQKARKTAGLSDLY
Chain of Rap guanine nucleotide exchange factor 3 (Homo sapiens) (O95398 whole entry, looked up): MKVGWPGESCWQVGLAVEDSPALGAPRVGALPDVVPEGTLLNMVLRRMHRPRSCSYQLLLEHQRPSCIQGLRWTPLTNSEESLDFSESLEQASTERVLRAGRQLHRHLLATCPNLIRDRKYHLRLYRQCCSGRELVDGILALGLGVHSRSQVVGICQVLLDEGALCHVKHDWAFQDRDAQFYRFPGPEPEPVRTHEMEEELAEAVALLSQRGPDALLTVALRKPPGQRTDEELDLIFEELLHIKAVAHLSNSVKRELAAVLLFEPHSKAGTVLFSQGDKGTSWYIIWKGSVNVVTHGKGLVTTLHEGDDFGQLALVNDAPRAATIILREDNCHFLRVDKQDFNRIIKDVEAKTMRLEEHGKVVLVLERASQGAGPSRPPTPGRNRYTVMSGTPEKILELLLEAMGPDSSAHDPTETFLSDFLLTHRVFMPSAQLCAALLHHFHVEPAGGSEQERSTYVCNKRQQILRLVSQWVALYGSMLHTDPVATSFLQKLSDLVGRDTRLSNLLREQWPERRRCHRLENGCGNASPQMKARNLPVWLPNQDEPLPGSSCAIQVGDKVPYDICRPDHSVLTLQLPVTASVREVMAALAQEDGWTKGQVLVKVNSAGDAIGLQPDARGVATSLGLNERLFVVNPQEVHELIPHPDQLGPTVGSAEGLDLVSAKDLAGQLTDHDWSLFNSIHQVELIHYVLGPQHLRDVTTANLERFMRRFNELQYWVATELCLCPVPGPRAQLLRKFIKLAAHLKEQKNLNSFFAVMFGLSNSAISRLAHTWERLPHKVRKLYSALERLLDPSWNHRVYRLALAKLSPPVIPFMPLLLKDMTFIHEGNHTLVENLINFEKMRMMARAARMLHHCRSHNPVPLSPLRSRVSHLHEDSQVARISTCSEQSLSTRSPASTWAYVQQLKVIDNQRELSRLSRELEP
Chain of Cytochrome P450 2C9 (Homo sapiens) (P11712 whole entry, looked up): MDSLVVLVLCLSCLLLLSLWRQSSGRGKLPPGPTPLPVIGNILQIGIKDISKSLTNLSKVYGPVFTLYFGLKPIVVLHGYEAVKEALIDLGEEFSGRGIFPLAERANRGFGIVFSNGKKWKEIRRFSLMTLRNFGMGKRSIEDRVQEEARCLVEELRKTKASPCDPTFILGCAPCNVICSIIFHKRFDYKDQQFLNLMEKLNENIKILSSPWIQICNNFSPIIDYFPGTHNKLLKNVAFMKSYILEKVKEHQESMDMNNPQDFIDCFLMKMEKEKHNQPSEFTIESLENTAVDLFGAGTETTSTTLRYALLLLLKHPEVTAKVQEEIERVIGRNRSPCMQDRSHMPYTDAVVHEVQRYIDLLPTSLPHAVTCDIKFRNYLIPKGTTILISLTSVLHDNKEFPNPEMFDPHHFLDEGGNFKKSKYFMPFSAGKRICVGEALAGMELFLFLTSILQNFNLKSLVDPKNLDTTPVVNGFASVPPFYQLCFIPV

As to `CCOc1ccccc1CN(CCc1ccc2c(c1)OCO2)Cc1ccccn1`, in assay [1], the activation is 11.2% [at 17.1 µM, percent relative to cAMP agonist control]. For the same compound, the activity change, negative = inhibition in [2] is 2.25% [at 30.8 µM].
As to `COc1ccc(C(=O)NCCn2cc(SCC(=O)NCCc3ccc(OC)c(OC)c3)c3ccccc32)cc1`, the Potency entry in [1], in assay [3], in assay [2] and in [4] was “inactive” each time.
For the compound `COc1ccc2c3c(cccc13)C(=O)CC2`, the Potency in [5] is 18.3 µM (active); in assay [1] it was 112 µM (active); in assay [4], 31.6 µM (active). In addition, the Potency result in assay [3] was “inactive”.
Turning to `Cc1cccc(C)c1NC(=O)CN1C(=O)S/C(=C\c2cccn2-c2cccc(C(=O)O)c2)C1=O`, in assay [1], the Potency was 100 µM (active). In addition, the Potency result in assay [2] and in assay [4] was “inactive” in each case.
With `O=C(Cn1ccc(=O)[nH]c1=O)c1ccc([N+](=O)[O-])o1`, the activation is 15.2% [at 17.1 µM, percent relative to cAMP agonist control] in assay [1] and 18.6% [at 30.8 µM] in assay [4]. Besides, the Potency result in assay [3] was “inactive”. Further, the activity change, negative = inhibition in assay [2] is -11.8% [at 30.8 µM].
For the compound `COc1ccc(C(=O)c2ccc(Br)cc2)c(OC)c1OC`, the Potency result in assay [1], in assay [2] and in assay [4] was “inactive” in each case. In [3], the Potency was 6.01 µM (active).
For `COc1cc(/C=C2\CCn3c2nc2cc(C(=O)O)ccc2c3=O)ccc1OC(F)F`, the Potency entry in assay [1], in [3], in [2] and in [4] was “inactive” in each case.
Turning to `COc1cc2ccccc2cc1C(=O)NC(=S)Nc1cccc(C(=O)O)c1`, the activation in assay [1] was 3.08% [at 17.1 µM, percent relative to cAMP agonist control]; in assay [4], 7.44% [at 30.8 µM]. Further, the Potency result in [3] was “inactive”. In addition, in assay [2], the activity change, negative = inhibition is -9.48% [at 30.8 µM].
As for `NC(N)=N/N=C/c1ccc(OCc2ccc(Cl)cc2Cl)cc1`, the activation in [1] is 3.24% [at 17.1 µM, percent relative to cAMP agonist control]; in assay [4] it was 27.4% [at 30.8 µM]. For the same compound, the Potency entry in [3] was “inactive”. Moreover, the activity change, negative = inhibition in assay [2] is 10.5% [at 30.8 µM].
Regarding `CC(=O)N1CCc2nc3sc(C(=O)c4ccc(F)cc4)c(N)c3c(C(F)(F)F)c2C1`, the Potency entry in assay [5], in assay [1], in [3] and in assay [2] was “inactive” each time.
Consider `CCOC(=O)c1ccc(/C=C2/C=C(c3ccccc3)N(c3ccc(Cl)c(C(=O)O)c3)C2=O)cc1`, for which the Potency in [1] is 100 µM (active). In assay [2], the Potency result is “inactive”.
On to `CC1(Cc2cc(Cl)ccc2C(F)(F)F)C(=O)Nc2c(Cl)cccc21` (centres undefined), for which the Potency result in assay [1] and in assay [4] was “inactive” each time. Also, the Potency in assay [3] was 30.1 µM (active).
On to `CNc1ccc(/C=C(\CCC(=O)O)c2nc3ccccc3s2)cc1[N+](=O)[O-]`, for which the activation in assay [1] is 0% [at 17.1 µM, percent relative to cAMP agonist control]; in assay [4], 19.8% [at 30.8 µM]. For the same compound, the Potency entry in assay [3] was “inactive”. Besides, the activity change, negative = inhibition in assay [2] was -16.8% [at 30.8 µM].
With `O=[N+]([O-])c1ccc(NS(=O)(=O)c2ccccc2)c(Cl)c1`, the Potency result in assay [1], in assay [3], in [2] and in assay [4] was “inactive” in each case.
Turning to `CCOc1ccc(/C=C2\SC(=S)N(NS(=O)(=O)c3ccccc3)C2=O)cc1OC`, the Potency is 112 µM (active) in [1] and 37.9 µM (active) in assay [3]. Besides, the Potency result in assay [2] and in [4] was “inactive” each time.
Turning to `COc1cc2cc(Oc3ccc4ccc(=O)oc4c3)c(=O)oc2cc1O`, the Potency in assay [6] is 2 µM (active); in [7] it was over 46 µM; in assay [8], over 46 µM. The Potency result in assay [9], in assay [10], in assay [11], in assay [13], in assay [14] and in assay [3] was “inactive” each time. For the same compound, the result in [12] and in [15] was inactive. Moreover, the activation in assay [1] was 1.41% [at 17.1 µM, percent relative to cAMP agonist control]. Also, the activity change, negative = inhibition in [2] was -3.83% [at 30.8 µM].
In the case of `CC1(C)CC2CC(C)(CN2C(=O)c2cc(-c3ccccc3O)on2)C1` (centres undefined), the activation was 10.5% [at 17.1 µM, percent relative to cAMP agonist control] in [1] and 17.1% [at 30.8 µM] in assay [4]. Moreover, the Potency result in [3] was “inactive”. Also, the activity change, negative = inhibition in assay [2] is 5.82% [at 30.8 µM].
For the compound `Cc1cccc(N2C(=O)c3cccc4c(N)ccc(c34)C2=O)c1`, the Potency was 2.31 µM (active) in [5], 112 µM (active) in assay [1], 84.9 µM (active) in [3] and 70.8 µM (active) in [4].
As for `S=c1[nH]nc(-c2cc(-c3ccccc3)n[nH]2)n1/N=C/c1ccc(Cl)c(Cl)c1`, the activation in assay [1] was 2.21% [at 17.1 µM, percent relative to cAMP agonist control]; in [4] it was 18.4% [at 30.8 µM]. The Potency entry in [3] was “inactive”. Besides, the activity change, negative = inhibition in assay [2] is -11.9% [at 30.8 µM].

The values above are taken from PubChem BioAssay (NCATS).
